In the library only some 18% were active in any assay of this set; here they are far more common.
IL-1B inflam inh: inflammasome signaling inhibition, IL-1 beta readout | activity change, % at 57.5 µM | actives 4.7% (n = 360,000) | THP-1 LPS/ATP IL-1B secretion, AlphaLISA, 16 h; active compounds read low; in the data active = activity change below about -50%; inconclusive = mostly about -30% to -49%
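THP-1 cells pretreated 1 hr with compounds (up to 57.5 uM final), then stimulated with LPS (250 ng/mL final) plus ATP (1.25 mM final); secreted IL-1B measured by AlphaLISA after 16 hr, decreased signal indicating inhibition.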
TDP1 cell CPT: DT40-hTDP1 cell growth loss with CPT; chicken DT40 Tdp1-/-;hTDP1 cells + 20 nM CPT, ATP luminescence, 48 h; Potency, µM (top dose mostly 46.2 µM), for the others: top-dose activity change, negative = growth inhibition, actives largely listed as inhibitors; actives 12% (n = 420,000); note: potency is the fitted concentration of half-maximal effect; nearly all actives have a fitted effect of over 55% in size
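Cell growth measured by CellTiter-Glo luminescence after a minimum 48 h, 37 C compound exposure with 20 nM CPT in Tdp1-knockout DT40 cells stably expressing hTDP1, seeded 400/well; qHTS titration format.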
RORg inh: ROR gamma (mouse) transcription inhibition | Drosophila S2 Gal4-RORgamma UAS-luciferase reporter, 20 h | Potency, µM (series often up to 53.6 µM), for inactives: at the highest dose activity change, negative = inhibition, actives largely listed as inhibitors | actives 5.4% (n = 310,000); note: potency is the fitted concentration of half-maximal effect; nearly all actives have a fitted effect of over 60% in size
Target sequence (P51450 whole entry, looked up, the tested form may be a part): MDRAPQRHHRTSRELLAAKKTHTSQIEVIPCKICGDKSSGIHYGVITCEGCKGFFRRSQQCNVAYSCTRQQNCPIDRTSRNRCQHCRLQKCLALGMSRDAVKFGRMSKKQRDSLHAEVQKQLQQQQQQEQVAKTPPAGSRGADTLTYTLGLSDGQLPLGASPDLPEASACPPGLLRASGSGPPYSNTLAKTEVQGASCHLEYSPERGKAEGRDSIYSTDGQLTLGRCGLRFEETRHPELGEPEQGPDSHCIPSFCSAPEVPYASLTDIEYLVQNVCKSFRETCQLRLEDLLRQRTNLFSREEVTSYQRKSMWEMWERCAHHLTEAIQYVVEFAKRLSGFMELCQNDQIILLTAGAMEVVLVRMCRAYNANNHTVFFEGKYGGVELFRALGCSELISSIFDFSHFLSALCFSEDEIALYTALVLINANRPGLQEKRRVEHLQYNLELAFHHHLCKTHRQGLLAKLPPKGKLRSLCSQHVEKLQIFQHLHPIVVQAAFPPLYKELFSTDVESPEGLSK
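Stably transfected Drosophila Schneider cells are the test system, with ROR gamma fused to Gal4 and luciferase under UAS control; luminescence is read after 20 hr of 700 uM copper sulfate induction at ambient temperature.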
DT40 TDP1 no CPT: qHTS for Inhibitors of human tyrosyl-DNA phosphodiesterase 1 (TDP1): qHTS in cells in absence of CPT | DT40 Tdp1-/- hTDP1 cells, no CPT, ATP luminescence, 48 h | Potency, µM (doses to about 46.2 µM), for the others: at the highest dose activity change, negative = growth inhibition, hits mostly inhibitors | actives 15% (n = 420,000); note: potency is the fitted concentration of half-maximal effect; nearly all actives have a fitted effect of over 55% in size
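DT40 Tdp1-/-;hTDP1 cells, no CPT (DMSO vehicle only), 400 cells/well; compounds pin-transferred; ≥48 hr, 37 °C; CellTiter-Glo 30 min RT dark, luminescence read.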
LDHA block: blocks human lactate dehydrogenase A | purified LDHA, NADH/diaphorase-resazurin fluorescence; active compounds read low | actives 0.15% (n = 480,000) | P00338 | AID 1347041 | activity change, % (values are at about 110 or 230 µM); in the data active = activity change below about -30%; inconclusive = mostly about -25% to -30%;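 note: plate controls were DMSO wells for no effect and wells without enzyme for full effect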
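Remaining NADH was detected by diaphorase (0.133 mg/mL) converting 37 µM resazurin to fluorescent resorufin, read at 0 and 20 minutes. The preceding 5-minute room-temperature reaction used 2 nM LDHA, 0.2 mM sodium pyruvate and 0.06 mM NADH at pH 7.4.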
VP16 counter: counter-screen for ROR gamma inhibitors: Gal4-VP16 reporter | Drosophila S2 Gal4-VP16 UAS-luciferase, luminescence, 20 h | Potency, µM (doses to about 53.6 µM), inactives show top-dose activity, negative = inhibition, most hits filed as inhibitors | actives 3.5% (n = 310,000);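 note: Gal4-VP16 expression switched on by copper sulfate through the metallothionein promoter; potency is the fitted concentration of half-maximal effect; nearly all actives have a fitted effect of over 50% in size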
* hit, by the source's call; ? = inconclusive; · = not tested or not shown; [ ] = another dose, or the depositor's remark. Unless noted, calls come from the whole dose curve; as a rule, active = well fitted curve in the direction sought with a large enough effect; inconclusive = small, poorly fitted or top-dose-only effect, or another doubt; inactive = no such curve, though single readings can be large; an effect the other way counts as inactive or inconclusive. Unless noted, % is set by controls: 0 for no effect and ±100 for the full control effect.

SMILES | IL-1B inflam inh | TDP1 cell CPT | RORg inh | DT40 TDP1 no CPT | LDHA block | VP16 counter
O=C(OCc1cccc(F)c1F)c1ccc(CN2CCCC2=O)cc1 | · | · | · | · | 5.6 | ·
COc1ccc(Nc2cc(C)nc(NCc3ccccc3)n2)cc1 | -98.7* | 5.17µM* | 38.1% | 4.61µM* | 4.1 | -12.0%
COc1ccc(C(CNC(=O)c2ccc(-c3cccc(C(F)(F)F)c3)o2)N2CCOCC2)cc1 (stereo unspecified) | -27.7 | ? | · | 20.6µM* | -6.6 | ·
CCN(CC)S(=O)(=O)c1ccc(C(C)NCc2sccc2C)cc1 (stereo unspecified) | · | · | · | · | 0.8 | ·
COc1ccc(OC)c(-c2nc(CN3CCN(C(=O)c4ccco4)CC3)c(C)o2)c1 | -3.5 | -18.0% | -17.2% | ? | 0.6 | 3.2%
CC(C)(C)OC(=O)C[C@H]1C/C=C\C[C@@H](CC(=O)N(CCO)Cc2ccccc2)C(=O)N[C@H](C(C)(C)C)COC1=O | 2.1 | ? | · | 14.6µM* | 0.6 | ·
CC(=O)c1cccc(NC(=O)c2sc(Cl)nc2C)c1 | -53.6* | -1.8% | -0.3%[1.91 µM] | -10.0% | -5.5 | -15.8%
CC(/C=N/NC(=O)c1cnccn1)=C\c1ccco1 | · | 4.7% | 19.5% | ? | 16.9 | 4.2%
CCOC(=O)c1ccccc1NC(=O)/C=C/c1cc(OC)c(OC)c(OC)c1 | -6.6 | -20.1% | -14.0% | 6.51µM* | -3.4 | 5.9%
CCc1c(C)sc(NC(=O)c2cc3nc(-c4ccc(OC)cc4)cc(C(F)(F)F)n3n2)c1C(=O)OC | · | 5.0% | · | -3.4% | -1.3 | ·
Cc1ccc2ccc3cccnc3c2n1 | 91.4 | 0.92µM* | · | 1.03µM* | 1.1 | ·
COC(=O)c1ccccc1NC(=O)CCc1c(C)nc2c(c(C)nn2-c2ccccc2)c1C | · | 2.4% | · | -8.3% | -0.3 | ·
CCCOc1ccccc1NC(=O)Cc1nn(C)c(=O)c2ccccc12 | · | · | · | · | 3.5 | ·
O=C(Cn1c(-c2ccccc2)noc1=O)Nc1ccc(S(=O)(=O)N2CCOCC2)cc1 | -3.1 | 4.4% | 14.2% | -6.0% | -6.6 | -4.1%
CCN(CC)CCn1c2ccccc2c2n[nH]c(=S)nc21 | 33.5 | 3.8% | · | -11.5% | -1.1 | ·
CC(=O)c1ccc(NC(=O)C2(c3ccccc3)CC2(Cl)Cl)cc1 (stereo unspecified) | · | -15.6% | 37.8% | ? | -7.4 | -8.2%
Cc1c(C(=O)N/N=C/c2c(O)ccc3ccccc23)nnn1-c1nonc1N | 139.0 | 5.8µM* | 4.47µM* | 3.66µM* | 1.3 | 7.08µM*
CN(C)CCCN(C(=O)/C=C/c1cccs1)c1nc2ccc(F)cc2s1 | -104.2* | 2.59µM* | ? | 4.61µM* | -9.6 | ?
CCCCCN1C(C(=O)c2ccccc2)=C(OC(=O)CC)c2ccccc2S1(=O)=O | · | 4.61µM* | · | 5.17µM* | 7.3 | ·
O=C(Cn1ncc2ccccc2c1=O)Nc1ccc(OC2CCCC2)cc1 | · | · | · | · | -17.6 | ·
CCCc1cc(=O)oc2cc(OC(C)C(=O)Nc3cc(C)on3)ccc12 (stereo unspecified) | · | · | · | · | -1.0 | ·
COC(=O)c1ccc(COC(=O)c2ccc(C(=O)OCc3ccc(C(=O)OC)o3)cc2)o1 | · | · | · | · | 0.8 | ·
COc1cc(Nc2nc(SCC(=O)c3ccc(Cl)c(Cl)c3)nc3ccccc23)cc(OC)c1 | · | 1.3µM* | · | 0.651µM* | -1.9 | ·
CC1CN(c2ccc(Oc3ccccc3)cc2)c2nc3c(c(=O)[nH]c(=O)n3C)n2C1 (stereo unspecified) | 0.0 | 18.4µM* | 24.5% | 25.9µM* | -0.6 | -4.5%
CC(Sc1nc2ccc(Br)cc2[nH]1)C(=O)O (stereo unspecified) | 13.2 | -2.9% | -9.3% | 1.1% | -8.2 | -2.7%
SMILES | IL-1B inflam inh | TDP1 cell CPT | RORg inh | DT40 TDP1 no CPT | LDHA block | VP16 counter
COc1ccc(-n2c(=S)[nH]c3cc(C(=O)Nc4ccccc4OC)ccc3c2=O)cc1 | · | · | 1.58µM* | · | · | ?
CC(C)(c1ccccc1)c1cccc(C(C)(C)c2ccccc2)c1O | · | · | · | · | -4.8 | ·
COC(=O)C1=C(C)N(Cc2ccccc2)C(=O)N[C@H]1c1ccco1 | 22.6 | -10.6% | · | 0.6% | -4.4 | ·
COc1ccc(-c2nc3scc(CCNS(=O)(=O)c4ccc(NC(C)=O)cc4)n3n2)cc1 | · | ? | · | ? | -0.7 | ·
COc1cc(OC)c2cc(C(=O)NC(C)C(=O)Nc3nc(C)cs3)n(C)c2c1 (stereo unspecified) | · | · | · | · | 1.2 | ·
COc1cc(Cn2c3ccc(NC(=O)CC(C)(C)C)cc3c(=O)n2C)ccc1F | -17.7 | ? | · | ? | -2.9 | ·
O=C(COc1ccccc1-c1ccccc1)NCc1ccco1 | -50.9* | -31.3% | ? | -26.3% | -8.7 | ?
Cc1ccc(N(Cc2ccccc2)C(=O)c2cccs2)cc1 | · | · | · | · | -3.7 | ·
O=C(Cn1c(=O)n(CCC(=O)N2CCc3ccccc3C2)c(=O)c2ccccc21)NCC1CCCO1 (stereo unspecified) | -7.3 | -5.4% | -5.4% | -16.9% | -7.1 | -3.7%
O=C(c1cccc(Cl)c1)N1CCN(Cc2ccncc2)CC1 | -5.6 | -10.8% | -32.8% | -16.0% | -31.0* | 24.6%
COc1cc2c(cc1OC)-c1c(c(C(=O)NCCN3CCOCC3)nn1-c1ccccc1)C2 | · | · | · | · | -4.5 | ·
Cc1ccc(C)c(NC(=O)C(=O)NCCc2csc3nc(-c4ccccc4C)nn23)c1 | · | ? | · | 18.4µM* | -1.3 | ·
COC(=O)Nc1nc2ccc(C(=O)c3ccccc3)cc2[nH]1 | · | 0.36µM* | 29.9% | 0.255µM* | · | -19.7%
COc1ccccc1NC(=O)Cn1nnc(-c2ccccc2NC(=O)c2cccs2)n1 | -15.6 | ? | -17.6% | 20.6µM* | -1.5 | 2.2%
COc1ccc(-c2nc(CN3CCN(C(=O)c4ccco4)CC3)c(C)o2)c(OC)c1C | -5.3 | ? | ? | 18.4µM* | -5.6 | 3.3%
O=C(NCc1ccccc1)C1=C[C@@H](c2csc3ccccc23)C[C@@H](OCc2ccc(CO)cc2)O1 | ? | 2.91µM* | ? | 4.61µM* | 1.2 | -11.9%
COc1ccc(NC(=O)CCC2COc3ccccc3O2)c(OC)c1 (stereo unspecified) | -1.8 | 8.5% | 12.4% | ? | 0.5 | 11.1%
O=C(Cn1cc2c(n1)CCCC2)NCCCN1CCN(c2ccccc2F)CC1 | -9.6 | ? | 3.4% | ? | -0.8 | 4.8%
NC(=O)c1ccccc1NC(=O)c1cc2ccccc2oc1=O | · | · | · | · | 2.3 | ·
Cc1ccc(S(=O)(=O)NC2CC2)cc1C(=O)Nc1ccc(N2CCCCC2)c2ccncc12 | · | · | · | · | 65.8 | ·
Cc1cc(OCCCn2ccnc2)ccc1[N+](=O)[O-] | -78.6* | -29.0% | -33.1% | ? | -21.3 | -7.2%
O=C(NCc1cccs1)C1CCCN(c2ncccn2)C1 (stereo unspecified) | 6.4 | -21.3% | 12.7%[0.365 µM] | -2.3% | -1.0 | ·
CCCCNC(=O)C(=O)Nc1ccc2c(c1)N(S(=O)(=O)c1cccs1)CCC2 | 34.7 | 2.59µM* | · | 1.84µM* | -2.2 | ·
Cc1ccc(NC(=O)c2oc3ccc(S(=O)(=O)N4CCCCC4)cc3c2C)c(C)c1 | · | -10.6% | · | -21.6% | 0.2 | ·
